Results taken from PubChem BioAssay (NCATS).
“And” between values parts separate entries of the source, which are not always exact repeats. Identical values can stand only once. Inconclusive results are not listed. The source made the active and inactive calls. Unless noted, the call rests on the fitted dose curve; in most records, active means well fitted curve in the direction sought with a large enough effect; inconclusive means small, poorly fitted or top-dose-only effect, or another doubt; inactive means no such curve, though single readings can be large; an effect the other way counts as inactive or inconclusive.

What was measured:
[1] = Validation of Assay for Modulators of Lamin A Splicing (AID 1459; active means well fitted curve in the direction sought with a large enough effect in the signal ratio; the % refers to the signal ratio;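 further: cells exposed to compound for two days before reading; 0% is about no effect; ratio rise marks activators and ratio drop marks inhibitors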); conditions: Lamin A splicing dual RFP/GFP fluorescence reporter; series mostly up to 9.22 µM
In short: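 HeLa S3 lamin A-EGFP/DsRed2 stable clone, 600 cells/well, Opti-MEM 2% FBS; compounds by pin tool; 48 hrs, 37 °C/5% CO2; Acumen 488 nm scan, objects 10-100 um; GFP/RFP intensity ratio.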

[2] = qHTS Assay for Lipid Storage Modulators (AID 1519; calls by dose curve; on activity change, negative = inhibition: on the % scale 0 is the no-effect control and ±100 the full control effect); conditions: Drosophila S3 cells, BODIPY lipid droplet/cell ratio, laser cytometry, cells loaded with oleic acid
In short: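 Cells seeded at 5,000 per well were treated with compounds over a concentration series and loaded with oleic acid (400 uM, as added). Lipid droplet fluorescence (488 nm excitation, 500-530 nm channel) was read by laser-scanning cytometry and normalized to 20 uM Triacsin C.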

[3] = Counterscreen for APE1 Inhibitors: Fluorescent Dye Displacement Validation Assay (AID 1707); conditions: fluorescent dye displacement from DNA; series mostly up to 57.1 µM;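 further: plate controls were ThO with dsDNA and no compound for no effect and ThO without dsDNA for full effect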
In short: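 Endpoint fluorescence read at 480 nm excitation / 540 nm emission; DNA-binding compounds lower signal by displacing 250 nM Thiazole Orange from 50 nM dsDNA containing a tetrahydrofuran abasic site, Tris-HCl pH7.5 buffer with NaCl and MgCl2.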

[4] = qHTS for differential inhibitors of proliferation of Plasmodium falciparum line 3D7 (AID 1876); further: potency means the concentration at half of the fitted maximal effect; conditions: P. falciparum 3D7 proliferation inhibition; series mostly up to 28.7 µM
[5] = target: DNA repair nuclease/redox regulator APEX1 (Homo sapiens) (UniProt P27695); assay: qHTS Validation Assay for Inhibitors of the Human Apurinic/apyrimidinic Endonuclease 1 (APE1) (AID 1705; further: potency means the concentration at half of the fitted maximal effect;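 on activity change, negative = inhibition: TAMRA fluorescence gain over two minutes as APE1 cuts a quenched THF abasic duplex; on the % scale 0 is the no-effect control and ±100 the full control effect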); conditions: purified APE1 endonuclease activity, fluorescence, titration; series mostly up to 57.1 µM
In short: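 qHTS, 1536-well. APE1 + cpd 15 min RT → 50 nM TAMRA/BHQ-2 THF-abasic dsDNA substrate → kinetic fluorescence, 3 reads/60 s; delta(read3−read1) = reaction progress. No-enzyme buffer = negative control.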

[6] = target: Endonuclease 4 (Escherichia coli (strain K12)) (UniProt P0A6C1); assay: Counterscreen for APE1 Inhibitors: qHTS Validation Assay for Inhibitors of Endonuclease IV (AID 1708); further: potency means the concentration at half of the fitted maximal effect; on activity change, negative = inhibition: on the % scale 0 is the no-effect control and ±100 the full control effect; conditions: E. coli endonuclease IV, DNA cleavage fluorescence; series mostly up to 57.1 µM
In short: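 Conditions: 2 nM enzyme, 50 nM TAMRA/BHQ-2 substrate, pH 7.5 Tris buffer with 2 mM MgCl2, RT. Compound preincubation 15 min; readout three fluorescence reads 60 s apart, third-minus-first.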

[7] = qHTS for differential inhibitors of proliferation of Plasmodium falciparum line 7G8 (AID 1815); conditions: Plasmodium falciparum 7G8 proliferation inhibition; series mostly up to 28.7 µM;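 further: parasite growth measured after three days of incubation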; further: potency means the concentration at half of the fitted maximal effect;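 on activity change, negative = inhibition: plate controls were vehicle wells for no effect and reference inhibitor wells for full effect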
[8] = qHTS for differential inhibitors of proliferation of Plasmodium falciparum line GB4 (AID 1816); conditions: Potency: Plasmodium falciparum GB4 proliferation inhibition; series mostly up to 28.7 µM;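 further: parasite growth measured after 72 h incubation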; further: potency means the concentration at half of the fitted maximal effect;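 on activity change, negative = inhibition: 0% = vehicle DMSO and -100% = reference inhibitor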
[9] = target: alpha-glucosidase (Oryza sativa, rice) (UniProt Q653V4); assay: Counterscreen for Glucocerebrosidase Inhibitors: qHTS Assay for Rice alpha-Glucosidase at pH 5.0 (AID 997); conditions: rice alpha-glucosidase enzyme activity; series mostly up to 76.9 µM;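 further: 0% = full activity with enzyme and -100% = basal without enzyme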
In short: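 Endpoint fluorogenic assay at pH 5.0: compounds (0.7 nM to 77 uM) titrated against 4 nM rice enzyme and 400 uM 4-MU-alpha-glucoside for 20 min at room temperature; NaOH/glycine stop, read ex 365/em 440 nm, Hill-fitted AC50.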

[10] = measured here: cell count channel max response
[11] = measured here: lipid channel max response

Chain of DNA repair nuclease/redox regulator APEX1 (Homo sapiens) (P27695 whole entry, looked up): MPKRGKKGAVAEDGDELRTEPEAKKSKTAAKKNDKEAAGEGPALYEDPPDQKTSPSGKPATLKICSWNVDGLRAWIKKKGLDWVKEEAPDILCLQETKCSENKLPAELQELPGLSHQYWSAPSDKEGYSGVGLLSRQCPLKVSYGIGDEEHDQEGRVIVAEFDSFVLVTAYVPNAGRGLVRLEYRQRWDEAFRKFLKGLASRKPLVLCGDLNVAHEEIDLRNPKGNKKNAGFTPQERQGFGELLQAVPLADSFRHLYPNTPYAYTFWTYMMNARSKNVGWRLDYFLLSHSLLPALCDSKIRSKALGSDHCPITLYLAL

N=S(=O)(O)Cc1noc2ccccc12
21.5%: max response [2, 10]
20%: max response [2, 11]
inactive: outcome [1] | activity change, negative = inhibition ([2]; at 57.5 µM (top of the series)) -0.718% | Potency [3] | Potency [4]

CCCCS(=N)(=O)CC[C@H](N)C(=O)O (stereo partly specified)
inactive: outcome [1] | Potency [5] | Potency [3] | Potency [6]
active: Potency [7] 12.6 µM | Potency [8] 11.2 µM

CCCCCCC/C=C\CCCCCCCCC(=O)O
active: Potency [5] 35.5 µM
inactive: outcome [9] | outcome [1] | activity change, negative = inhibition ([2]; at 57.5 µM (top of the series)) -0.534% | Potency [7] | Potency [8] | Potency [4]
-10.7%: max response [2, 11]
-11.1%: max response [2, 10]

O=C(O)C1=CCCNC1
inactive: outcome [9] | outcome [1] | activity change, negative = inhibition ([2]; at 57.5 µM (top of the series)) 5.3% and 2.39% and 0.0791% | Potency [3] | Potency [6] | Potency [7] | Potency [8] | Potency [4]
19.5% and 15.3% and -4.32%: max response [2, 11]
11.8% and 11.1% and -5.85%: max response [2, 10]

CC(=O)NNC(=O)N1Cc2ccccc2Oc2ccc(Cl)cc21
4.04% and 30.3%: max response [2, 11]
-1.09% and 39.5%: max response [2, 10]
inactive: outcome [1] | activity change, negative = inhibition ([2]; at 57.5 µM (top of the series)) 3.63% and -0.28% | Potency [5] | Potency [3] | Potency [8] | Potency [4]

[Li+]
inactive: outcome [1] | Potency [5] | Potency [3] | Potency [6] | Potency [7] | Potency [8] | Potency [4]

CC(=O)/C(C)=N/O
6.8%: max response [2, 11]
inactive: outcome [1] | activity change, negative = inhibition ([2]; at 57.5 µM (top of the series)) 2.05% | Potency [3] | Potency [7] | Potency [8] | Potency [4]
5.13%: max response [2, 10]

NC(N)=[N+]1CCc2ccccc2C1
inactive: outcome [9] | outcome [1] | activity change, negative = inhibition ([2]; at 57.5 µM (top of the series)) 1.3% | Potency [3] | Potency [6] | Potency [7] | Potency [8] | Potency [4]
6.74%: max response [2, 10]
-12.8%: max response [2, 11]

Nc1ncnc2c1ncn2C1CCCO1 (stereo unspecified)
22.8%: max response [2, 11]
24.9%: max response [2, 10]
inactive: outcome [1] | activity change, negative = inhibition ([2]; at 57.5 µM (top of the series)) -1.26% | Potency [3] | Potency [6] | Potency [7] | Potency [8] | Potency [4]

NCC(O)c1ccc(O)c(O)c1 (stereo unspecified)
inactive: outcome [1] | Potency [5] | Potency [3]

COc1ccc(CCN(C)CCc2ccc(OC)c(OC)c2)cc1OC
inactive: outcome [9] | outcome [1] | activity change, negative = inhibition ([2]; at 57.5 µM (top of the series)) -1.77% and -1.64% | Potency [5] | Potency [3]
7.2% and 26.8%: max response [2, 10]
4.66% and 25.1%: max response [2, 11]

COCc1nc2c([nH]1)c(=O)n(C)c(=O)n2CC(C)C
-18.2%: max response [2, 11]
-19.5%: max response [2, 10]
inactive: outcome [1] | activity change, negative = inhibition ([2]; at 57.5 µM (top of the series)) 1.67% | Potency [3] | Potency [7] | Potency [8] | Potency [4]

O=C(O)C1=CC(=C(c2ccc(O)c(C(=O)O)c2)c2ccc(O)c(C(=O)O)c2)C=CC1=O
16.1% and 56.8%: max response [2, 10]
inactive: outcome [9] | outcome [1] | activity change, negative = inhibition ([2]; at 57.5 µM (top of the series)) 3.23% and 0.986% | Potency [3]
22% and 58.3%: max response [2, 11]
active: Potency [6] 0.708 µM

Oc1cc(O)c2c(c1)O[C@H](c1ccc(O)c(O)c1)[C@@H](O)C2
-13.1%: max response [2, 11]
-12.7%: max response [2, 10]
inactive: outcome [1] | activity change, negative = inhibition ([2]; at 57.5 µM (top of the series)) 1.15% | Potency [3] | Potency [6] | Potency [7] | Potency [8] | Potency [4]

Nc1ccc(CCNc2ncnc3c2ncn3C2OC(CO)C(O)C2O)cc1 (stereo unspecified)
inactive: outcome [1] | Potency [5] | Potency [3]

COc1ccc(-c2ccc(N)[n+](CCCC(=O)O)n2)cc1
7.04%: max response [2, 11]
3.21%: max response [2, 10]
inactive: outcome [1] | activity change, negative = inhibition ([2]; at 25.7 µM (top of the series)) -0.132% | Potency [3] | Potency [6] | Potency [7] | Potency [8] | Potency [4]

CC[N+](CC)(CC)CC(=O)Nc1c(C)cccc1C
inactive: outcome [9] | outcome [1] | activity change, negative = inhibition ([2]; at 57.5 µM (top of the series)) 4.67% | Potency [3] | Potency [6] | Potency [7] | Potency [8] | Potency [4]
-3.7%: max response [2, 10]
2.48%: max response [2, 11]

O=C(O)Cc1ccc(O)c(O)c1
inactive: outcome [1] | activity change, negative = inhibition ([2]; at 57.5 µM (top of the series)) -0.0553% | Potency [3] | Potency [8] | Potency [4]
-14.9%: max response [2, 11]
-16.6%: max response [2, 10]
active: Potency [5] 7.94 µM

CC1CCN=C(N)S1 (stereo unspecified)
inactive: outcome [1] | Potency [5] | Potency [3] | Potency [6] | Potency [7]

CCC(=O)N1CCN(C(=O)c2ccccc2)CC1
-9.69%: max response [2, 10]
inactive: outcome [9] | outcome [1] | activity change, negative = inhibition ([2]; at 57.5 µM (top of the series)) 0.685% | Potency [5] | Potency [3]
-7.51%: max response [2, 11]

CCCOC(=O)c1c(-c2ccccc2)nc(CC)c(C(=O)SCC)c1CCC
active: Potency [7] 12.6 µM | Potency [8] 11.2 µM
inactive: outcome [1] | Potency [5] | Potency [3] | Potency [6]

NCCNS(=O)(=O)c1cccc2c(Cl)cccc12
inactive: outcome [9] | outcome [1] | activity change, negative = inhibition ([2]; at 57.5 µM (top of the series)) -0.563% | Potency [3]
active: Potency [7] 7.08 µM | Potency [8] 8.91 µM | Potency [4] 12.6 µM
-2.01%: max response [2, 10]
-12.2%: max response [2, 11]

N#C/C(=C\c1ccc(O)c(O)c1)C(=O)NCCc1ccccc1
active: Potency [7] 8.91 µM | Potency [8] 10 µM | Potency [4] 11.2 µM
inactive: outcome [9] | outcome [1] | Potency [5] | Potency [3] | Potency [6]

COC1(C2=NCCN2)COc2ccccc2O1 (stereo unspecified)
inactive: outcome [1] | Potency [5] | Potency [3] | Potency [6] | Potency [7] | Potency [4]

CCCCCC[C@@H]([C@@H](C)O)n1cnc2c(N)ncnc21
inactive: outcome [1] | Potency [5] | Potency [3] | Potency [7] | Potency [8]

CCN(CC)CCOC(=O)c1cc(Cl)c(N)cc1OC
inactive: outcome [9] | outcome [1] | Potency [5] | Potency [3] | Potency [6] | Potency [7] | Potency [8] | Potency [4]

C=CC[C@H](N)C(=O)O
inactive: outcome [1] | Potency [5] | Potency [3] | Potency [7] | Potency [8] | Potency [4]

Cc1cccc(C2CN(C)CCc3c2cc(O)c(O)c3Cl)c1 (stereo unspecified)
active: Potency [7] 7.94 µM | Potency [8] 8.91 µM | Potency [4] 8.91 µM
inactive: outcome [1] | Potency [5] | Potency [3] | Potency [6]

CC(N)(C(=O)O)c1ccc(C(=O)O)cc1 (stereo unspecified)
inactive: outcome [1] | Potency [5] | Potency [3] | Potency [7] | Potency [8] | Potency [4]

O=S(=O)(c1cccc2c(Cl)cccc12)N1CCCNCC1
inactive: outcome [1] | Potency [5] | Potency [3]
active: Potency [7] 5.01 µM | Potency [8] 3.16 µM | Potency [4] 14.1 µM

O=c1cc(O)cc(/C=C/c2ccc(O)c(O)c2)o1
inactive: outcome [1] | Potency [3]
active: Potency [5] 0.794 µM | Potency [7] 8.91 µM | Potency [8] 12.6 µM
